Measured values from PubChem BioAssay AID2018 (Sanford-Burnham Center for Chemical Genomics, 2009).
Out of some 1,200 compounds screened, about 600 (50%) were called active. So high a share suggests a set chosen from earlier hits. Some of the results follow. Potency and affinity values are given separately. Unmarked numbers belong to inactive results. Cut-off read from the data, not from the text of the source: active = inhibition above about 42%; inactive = the rest.

The compounds below were run against SUMO-conjugating enzyme UBC9 (Homo sapiens) (UniProt P63279) (assay: SUMOylation inhibitor hit validation, confirmation, SUMOylation inhibitor project, biochemical, AlphaScreen (AID 2018)). Details: AlphaScreen in vitro SUMOylation assay; at 35 µM; hits give high values.
Sequence of SUMO-conjugating enzyme UBC9 (Homo sapiens) (P63279 whole entry, looked up): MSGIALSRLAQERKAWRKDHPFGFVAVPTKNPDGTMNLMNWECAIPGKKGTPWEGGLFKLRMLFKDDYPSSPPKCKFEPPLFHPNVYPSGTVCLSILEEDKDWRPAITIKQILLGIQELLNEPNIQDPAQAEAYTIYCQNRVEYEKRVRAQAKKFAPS

Structure (SMILES) | inhibition
O=[N+]([O-])c1cccc2cn[nH]c12 | -0.5%
CC(C)(C)C1CCC2(CC1)Nc1cccc3cccc(c13)N2 | 52.8% (active)
COc1cc(/C=C2/C(=O)N(c3ccc([N+](=O)[O-])cc3)N=C2N2CCOCC2)ccc1O | 68.6% (active)
CCCCn1c(=O)[nH]c2nc3cc(N)ccc3nc2c1=O | 9.9%
N#C/C(=C/c1ccc(-c2ccccc2)o1)c1nc(-c2cccs2)cs1 | -4.5%
CCOc1cc(/C=C2/C(=O)N(c3ccccc3)N=C2C)ccc1OC(=O)c1ccco1 | 73.7% (active)
Cc1[nH][nH]c(=O)c1C(c1c(C)[nH][nH]c1=O)c1cn(Cc2cccc3ccccc23)c2ccccc12 | 32.5%
O=c1oc2ccccc2c(Nc2cccc3cccnc23)c1[N+](=O)[O-] | 7.5%
O=C(/C=C\c1ccco1)c1ccc(NC(=O)c2ccco2)cc1 | 56.4% (active)
Cc1ccc(S(=O)(=O)C(C#N)c2nc3ccccc3nc2N2CCCC2)cc1 (stereo not given) | 44.2% (active)
Cc1cccn2c(=O)c3cc(C#N)c(=NC(=O)c4ccco4)n(Cc4ccco4)c3nc12 | 25.4%
COc1cccc2c1C(=O)c1ccc3ccccc3c1C2=O | 75.8% (active)
Cc1c(C(=O)O)c(C(=O)O)nc2ccc(N3CCOCC3)cc12 | -17.6%
COc1cc([N+](=O)[O-])cc(/C=N/NC(=O)C(C)Nc2cccc3ccccc23)c1O (stereo not given) | -212%
NC(=O)c1sc2nc(-c3ccco3)ccc2c1N | 20%
Cc1c(O)ccc2c(CC(=O)N[C@@H](Cc3ccc(O)cc3)C(=O)O)cc(=O)oc12 | 16.9%
CN(C)c1ccc(/C=N/Nc2cc(N3CCOCC3)nc(N3CCOCC3)n2)cc1 | 39.5%
CC(C)(C)c1ccc(C(=O)NNc2cc(N3CCOCC3)nc(N3CCOCC3)n2)cc1 | 23.5%
O=[N+]([O-])c1c(NCCCO)cc(Sc2ccc(Cl)cc2)c2nonc12 | 42.6% (active)
[O-]/C(=C(\C(=S)Nc1cccc2ccccc12)[n+]1ccccc1)c1ccc(Cl)s1 | 53.6% (active)
CN(CCO)c1nc(N)c2c(N)nc3c(c2c1C#N)CC(=O)N3C1CCCC1 | 29.5%
C=CCNC(=O)C(C#N)c1nc2ccccc2nc1N1CCCCCC1 (stereo not given) | 30.3%
S=C(Nc1ccc(Cl)cc1)Nc1cccc2cnccc12 | 42.2% (active)
OC(COc1ccccc1)CSc1ncn[nH]1 (stereo not given) | 2.4%
CN(C)C=Nc1ccc2nn(-c3ccccc3)nc2c1 | -10.8%

Structure (SMILES) | inhibition
COc1cc(/C=N/NC(=O)c2cc(-c3ccco3)nc3ccccc23)cc(OC)c1O | 55.1% (active)
Cc1c(CC(=O)O)c(=O)oc2c(C)c(OCc3ccccc3Br)ccc12 | 85.8% (active)
O=C(Nc1ccc(Cl)c(Cl)c1)Nn1cnnc1 | -10.6%
c1ccc(Nc2ccccc2Nc2ccccn2)nc1 | -1.2%
COc1ccc2c(c1)C(C)=CC(C)(C)N2C(=O)Nc1ccccc1 | 38.7%
Cc1ccc(-n2nc3ccc(N)cc3n2)c(C)c1 | 39.7%
CN(C)c1ccc(NC(=O)CSc2nnc(-c3ccco3)c(-c3ccco3)n2)cc1 | 46.4% (active)
COCCn1nnnc1C(c1cc2ccc(OC)cc2[nH]c1=O)N1CCc2ccccc2C1 (stereo not given) | 4.8%
O=C1Nc2ccc(C(F)(F)F)cc2N2CCCC12 (stereo not given) | 46.5% (active)
COc1ccc(S(=O)(=O)N(C)c2ccc(C(=O)NCc3ccccn3)cc2)cc1 | 4.9%
COn1c(C)c(C)c2c3nonc3ccc21 | 19.1%
CNc1nnc(-c2cc3ccccc3oc2=O)s1 | 28.9%
O=C(CNc1cccc2ccccc12)c1ccc([N+](=O)[O-])cc1 | 26.3%
C=CCN1C(=O)N(/C=C/C)c2cccc3cccc1c23 | -14.9%
COc1ccc2c(c1)Cc1sc(NC(=O)c3cccs3)nc1-2 | 51.9% (active)
C=CCN1C(=O)N(CC=C)c2cccc3cccc1c23 | -10.4%
Cc1cc(=O)[nH]c(-n2[nH]c(C)cc2=O)n1 | 78.7% (active)
Oc1ccc(N=Cc2c(O)ccc3ccccc23)cc1 | 21.9%
O=C(O)c1cccc([N+](=O)[O-])c1C(=O)Nc1cccc2ccccc12 | -1.9%
COc1cccc(NC(=S)Nc2cccc3ccccc23)c1 | 30.7%
CN(C)CCNS(=O)(=O)c1ccc2c3c(cccc13)C(=O)N2 | 15.4%
Nc1ccccc1NC1=CC(=O)CC(c2ccco2)C1 (stereo not given) | 18.4%
Cc1cc(C)cc(NC(=S)Nc2cccc3ccccc23)c1 | 4%
S=c1[nH]nc(-c2ccco2)n1/N=C/C=C/c1ccco1 | 25.8%
CN(C)c1cccc2c(C=C(C#N)C#N)ccc(N(C)C)c12 | 19.4%

Structure (SMILES) | inhibition
CCOC(=O)N1CCN(C2=C(NS(=O)(=O)c3ccc(C)cc3)C(=O)c3ccccc3C2=O)CC1 | 85.2% (active)
CCN(CC)C(=O)C1CCCN(C(=O)Nc2ccc3nsnc3c2)C1 (stereo not given) | -9%
Cc1ccc(C(=O)N[C@H](C(=O)Nc2cc(Cl)cc(Cl)c2)C(C)C)cc1 | -24.1%
COC(=O)c1cc2c(C)[nH]c(C)c2cc(C(=O)OC)c1=O | 13.6%
CNS(=O)(=O)c1ccc2nc(NC(=O)/C=C/c3ccco3)sc2c1 | 16.2%
CN(c1ccccc1)c1cc(=O)[nH]c(=O)[nH]1 | 11.4%
CC1=CC(C)(C)N2C(=O)C(=Nc3ccc(O)cc3)c3cccc1c32 | 95.8% (active)
CCOc1ccc(C2C=C(c3ccccc3)Nc3ncnn32)cc1 (stereo not given) | 13.5%
Cc1ccc(-n2c(-c3cc(-c4ccco4)[nH]n3)n[nH]c2=S)c(Br)c1 | 57% (active)
S=C(Nc1ccc2nsnc2c1)N1CCCC1 | 17.9%
O=C1N/C(=N/N=C/c2ccccc2O)SC1Cc1ccc(F)cc1 (stereo not given) | 7.4%
COc1ccc(-n2c(N)c(C(=O)NCC3CCCO3)c3nc4ccccc4nc32)c(OC)c1 (stereo not given) | -13.9%
COc1cccc(Cn2cccc(NC(=O)NC3CCCCC3)c2=O)c1 | 25.8%
COc1ccc2c(c1)-c1nc(/N=C/c3cccc(OC)c3O)sc1CC2 | 28.4%
O=C(CC1Nc2cccc3cccc(c23)NC1=O)Nc1ccccc1 (stereo not given) | 30.7%
N#CC1=C(N)Oc2n[nH]c(-c3cccs3)c2C1c1cccs1 (stereo not given) | 33.5%
COc1ccc(C2C(C(C)=O)=C(O)C(=O)N2C)c(OC)c1 (stereo not given) | -14.2%
COc1ccc(Cn2c(C)c(C)c(C#N)c2NC(=O)Nc2ccc(F)cc2)cc1 | -26.7%
COc1ccc2c(c1)-c1nc(/N=C/c3ccc(O)cc3)sc1CC2 | 30.9%
C/C(=N\NC(=O)c1cc(O)ccc1O)c1cccc(NC(=O)c2ccc(Cl)cc2)c1 | 94.8% (active)
Cc1ccc(C(=O)Nc2ccccc2C(=O)N2CCN(c3ccccc3)CC2)cc1 | -27.1%
Fc1cccc(NC(=S)Nc2cccc3ccccc23)c1 | 24.1%
Cc1ccc(S(=O)(=O)NNC(=S)Nc2c(Cl)cccc2Cl)cc1 | -0.4%
COCCCNC(=O)c1c(N)n(-c2ccccc2)c2nc3ccccc3nc12 | -25.1%
O=[N+]([O-])c1ccc(C=Nc2ccc(Cl)c([N+](=O)[O-])c2)s1 | 98.4% (active)

Structure (SMILES) | inhibition
O=C(c1cccn2c(=O)c3cc4ccccc4cc3nc12)N1CCN(c2ccccc2)CC1 | 27.6%
O=[N+]([O-])c1c(NCCO)cc(N2CCC3(CC2)OCCO3)c2nonc12 | 8.2%
CCOC(=O)c1nn(-c2ccc3c(c2)CCN3C(C)=O)cc1O | 16.7%
CCN(CC(=O)c1c(N)n(C)c(=O)n(C)c1=O)c1cccc2ccccc12 | -12.9%
Cc1cc(=O)[nH]c(SCC(=O)c2ccc(O)c(O)c2)n1 | 55.2% (active)
Cc1cc(Br)ccc1-n1[nH]c(C)c(C=Nc2cccc3nsnc23)c1=O | 39.7%
CC(NC(=O)Nc1ccc(O)cc1)(C(F)(F)F)C(F)(F)F | 1.3%
Cc1ccc(N=Nc2c(N)[nH]n3c(=O)cc(C)nc23)cc1 | 37.3%
Nc1nnc(-c2cc3c(ccc4ccccc43)oc2=O)s1 | 46.1% (active)
COCCNC(=O)CCC1CCN(Cc2ccc(-c3ccccc3)cc2)CC1 | -1.3%
NNc1nc2c(Cl)ccc(Cl)c2s1 | 8%
O=C(Nc1ccccc1)Oc1ccc[nH]c1=O | 10.3%
C=CCn1c(N)c(C(=O)OC(C)(C)C)c2nc3ccccc3nc21 | 5.9%
O=C(Nc1ccc(-n2nncc2-c2ccco2)cc1)c1cc2ccccc2oc1=O | 35.2%
CCc1ccc(S(=O)(=O)Nc2ccc(O)c3ccccc23)cc1 | 38.3%
CCOc1cc(/C=C2\C(=O)N(c3ccc(C(N)=O)cc3)N=C2C)ccc1OC(=O)c1cccs1 | 81.1% (active)
Oc1ccc(NCc2ccc(OCc3ccccc3)cc2)cc1 | 61.8% (active)
Nc1ccc(Br)c2cccnc12 | 49% (active)
Cc1[nH][nH]c(=O)c1C(c1c(C)[nH][nH]c1=O)c1cn(C)c2ccccc12 | 102% (active)
CCOC(=O)Cn1c2ccc(OC)cc2c2nc3ccccc3nc21 | 38.7%
CCCCn1c(NC(C)=O)c(C#N)c2nc3ccccc3nc21 | 15.5%
CCOc1ccc(N2CC(C(=O)NCc3ccc(F)cc3)CC2=O)cc1 (stereo not given) | 6.3%
CC1(C)CC(=O)C2=C(C1)Nc1[nH]c(=S)[nH]c(=O)c1C2c1ccccc1 (stereo not given) | 12.7%
C/C(=C\C(=O)c1ccccc1)Nc1ccc(O)cc1 | 18.7%
COc1ccc(CCN2Cc3c(cccc3[N+](=O)[O-])C2=O)cc1OC | -5.8%
